Screens: PubChem, National Center for Advancing Translational Sciences (NCATS)
DT40 TDP1 CPT: qHTS for Inhibitors of human tyrosyl-DNA phosphodiesterase 1 (TDP1): qHTS in cells in presence of CPT | chicken DT40 Tdp1-/-;hTDP1 cells + 20 nM CPT, ATP luminescence, 48 h | Potency, µM (highest dose often 46.2 µM), for the others: at the top dose activity change, negative = growth inhibition, hits mostly inhibitors | hit rate 12% among 420,000; further: potency means the concentration at half of the fitted maximal effect; on the % scale 0 is the no-effect control and ±100 the full control effect; nearly all actives have a fitted effect of over 55% in size
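Chicken DT40 Tdp1-/- cells complemented with human TDP1, 400 cells/well, exposed to compounds plus 20 nM camptothecin for at least 48 h at 37 C; viability read as ATP content by CellTiter-Glo luminescence.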
D3 antag: qHTS of D3 Dopamine Receptor Antagonist: qHTS. AID 652054, 2013. D3R cells, DiscoveRx beta-arrestin luminescence, antagonist mode; stronger effect = lower value. max response, negative = inhibition, %. D(3) dopamine receptor (Homo sapiens), P35462. hit rate 2.5% among 360,000; in the data active means max response below about -50%; inconclusive means no clear call, values can overlap the other calls; further: on the % scale 0 is the no-effect control and ±100 the full control effect
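Cells expressing the human receptor were seeded at 1500 cells/well, incubated overnight at 37 degrees C in 5% CO2, then exposed to library compounds with dopamine controls for 90 minutes at 37 degrees C before luminescent detection.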
DT40 TDP1 no CPT: qHTS for Inhibitors of human tyrosyl-DNA phosphodiesterase 1 (TDP1): qHTS in cells in absence of CPT | hit rate 15% among 420,000 | DT40 Tdp1-/- hTDP1 cells, no CPT, ATP luminescence, 48 h | Potency, µM (top dose mostly 46.2 µM), for inactives: at the highest dose activity change, negative = growth inhibition, most hits filed as inhibitors; further: potency means the concentration at half of the fitted maximal effect; on the % scale 0 is the no-effect control and ±100 the full control effect; nearly all actives have a fitted effect of over 55% in size
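No-CPT arm: Tdp1-/-;hTDP1 DT40 cells (400/well) plus compounds, incubated ≥48 hr at 37 °C. Readout CellTiter-Glo luminescence.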
D3 ag: qHTS of D3 Dopamine Receptor Agonist: qHTS; D(3) dopamine receptor (Homo sapiens), P35462; D3R DiscoveRx beta-arrestin cells, luminescence, 90 min; max activation, %; hit rate 0.58% among 410,000; AID 652048, 2013; in the data active means max activation above about 30%; further: 0% is about no effect
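Agonist mode: compounds and dopamine controls were applied to plated cells for 90 min at 37 degrees C after an overnight attachment at 1500 cells/well. Luminescent read-out followed 30 - 60 minutes at room temperature with DiscoveRx detection reagent.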
ClpP mod: qHTS Assay for Activators of ClpP | purified B. subtilis ClpP, FRET peptide cleavage, 20 min | Potency, µM (titrated, usually from 57.5 µM), without a hit: at the highest dose activity change, negative = active | hit rate 1.9% among 340,000; active means well fitted falling curve with a large enough effect; inconclusive means small, poorly fitted or top-dose-only effect; inactive means no such curve, though single readings can be large or run the other way; further: potency means the concentration at half of the fitted maximal effect; the source files actives as falling curves though it sought activators and does not explain the sign; nearly all actives have a fitted effect of over 65% in size
Target sequence (P80244 whole entry, looked up): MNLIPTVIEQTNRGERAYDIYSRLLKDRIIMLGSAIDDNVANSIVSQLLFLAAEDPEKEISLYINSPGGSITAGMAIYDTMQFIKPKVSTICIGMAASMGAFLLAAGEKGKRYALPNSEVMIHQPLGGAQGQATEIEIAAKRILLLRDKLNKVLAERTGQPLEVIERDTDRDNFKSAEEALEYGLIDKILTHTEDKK
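Buffer: 100 mM Tris/HCl pH8, 100 mM KCl, 0.05% low protease BSA, 2.5% glycerol, 0.01% Tween-20. ClpP 10 microg/mL final; 20 min RT; delta FRET normalized to ADEP and DMSO controls.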
IL-1B inflam inh: qHTS for Inhibitors of Inflammasome Signaling: IL-1-beta AlphaLISA Primary Screen; THP-1 LPS/ATP IL-1B secretion, AlphaLISA, 16 h; stronger effect = lower value; activity change, % at 57.5 µM; hit rate 4.7% among 360,000; in the data active means activity change below about -50%; inconclusive means mostly about -30% to -49%; further: on the % scale 0 is the no-effect control and ±100 the full control effect
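THP-1 cells pretreated 1 hr with compounds (up to 57.5 uM final), then stimulated with LPS (250 ng/mL final) plus ATP (1.25 mM final); secreted IL-1B measured by AlphaLISA after 16 hr, decreased signal indicating inhibition.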
Active calls of the source: *; ? = inconclusive; nt = no result shown; ! = not active in a repeat. This is a sample that favours compounds with a hit; in the whole collection about 21% have one here. Unless noted, the call rests on the fitted dose curve; in most records, active means well fitted inhibition curve with a large enough effect; inconclusive means small, poorly fitted or top-dose-only effect; inactive means flat fitted curve, though single readings scatter.

SMILES	DT40 TDP1 CPT	D3 antag	DT40 TDP1 no CPT	D3 ag	ClpP mod	IL-1B inflam inh
CC1CN(C(=O)COC(=O)/C=C/c2ccc(C(F)(F)F)cc2)CC(C)O1 (centres undefined)	-2%	-15	3%	0	0%	-1
COc1ccccc1N1CCN(C(=O)c2ccco2)CC1	-4%	3	-1%	1	nt	-8
CN(CC(=O)Nc1ccccc1N1CCCC1)S(=O)(=O)c1ccc(F)cc1	?	2	?	6	nt	22
c1ccc(CC2CCN(c3ncnc4sccc34)CC2)cc1	5.2µM*	34	2.6µM*	6	-1%	-51*
CCCCC[C@H]1CN(C2CCCCC2)C(=O)[C@@H]1CC(=O)NCc1ccccc1	11µM*	7	13µM*!	22	3%	?
CSc1ncccc1C(=O)OCC(=O)Nc1ccc(C)c(S(=O)(=O)N2CCOCC2)c1	?	13	13µM*	-5	2%	12
CCOC(=O)c1c(C)nc2c(C#N)cnn2c1C	-14%	?	-21%	1	?	-13
CC(C)(C)c1ccc(NC(=S)NCc2cccnc2)cc1	?	15	15µM*	7	1%	18
CC1Oc2ccccc2C=C1/C=N/NC(=O)c1ccccc1 (centres undefined)	9.2µM*	4	26µM*	11	3%	-1
S=C(NC1CCCC1)N1CCN(C/C=C/c2ccccc2)CC1	?	15	21µM*	-4	nt	-66*
CCOC(=O)c1ccc(N2Cc3ccccc3C2=NC(=O)c2cccs2)cc1	18µM*	0	?	0	?	61
CC(C)N(C(=O)CSc1nnc(C2CC2)n1C1CC1)c1ccccc1	3%	-8	-15%	9	nt	7
Cc1c(NC(=O)Cc2ccc(Cl)cc2)cccc1-c1nc2cccnc2s1	?	nt	16µM*	-17	-5%	nt
COc1cccc(NC(=O)Cn2c(=O)n(CCc3ccccc3)c(=O)c3c4c(sc32)CN(C(C)=O)CC4)c1	?	nt	?	-7	-4%	nt
Cc1cccc(NC(=O)C(Cc2ccccc2)n2cccc2)c1C (centres undefined)	16µM*	nt	15µM*	-5	1%	nt
CC(C)CCCCCCCCCCCCC(=O)NCC(=O)NC1C(O)C(O)C(Nc2ncnc3nc[nH]c23)OC1C(O)CO (centres undefined)	0.15µM*	?	0.18µM*	4	-1%	-100*
CC(C)(C)SCCNC(=O)c1ccc(CN2CCc3ccccc3C2)cc1	?	-74*	?	-39	-1%	-1
O=c1oc(-c2ccc(Cl)cc2[N+](=O)[O-])nc2ccccc12	?	-15	?	-11	0%	55
Nc1ccn(C2OC(CO)C(O)C2F)c(=O)n1 (centres undefined)	1.3µM*	14	2.1µM*	8	-2%	13
COc1ccc(OC)c(CNC(=O)CN(c2ccc(C)cc2)S(=O)(=O)N(C)C)c1	-14%	nt	-20%	10	1%	nt
C=CCN(C(=O)Nc1ccc(F)cc1)C1CC(=O)N(c2ccc(OC)cc2)C1=O (centres undefined)	-2%	-6	-12%	22	-1%	5
